Here are results for eight compounds from PubChem BioAssay (Tox21).

Molecules are shown by their SMILES. Several values for one entry are separate records, joined by “and”; a condition that tells them apart may be missing. Equal entries are not always repeated. Records with an inconclusive call do not appear. Some compounds were tested as several samples or in several runs, with calls that do not always agree. Activity calls are given as the source filed them. Unless noted, calls come from the whole dose curve.

A short description of assay [1]: Nuclear factor erythroid 2-related factor 2/antioxidant responsive element (Nrf2/ARE) small molecule agonists: luciferase reporter gene qHTS assay in human keratinocytes (AID 1919969). Note: nearly all actives have a fitted effect of over 35% in size. Note: potency is the fitted concentration of half-maximal effect.
Assay [2] addresses Gonadotropin-releasing hormone receptor (Homo sapiens) (UniProt P30968). Kind of assay: Human gonadotropin-releasing hormone receptor (GnRHR) small molecule agonists, calcium flux assay in GnRHR-HEK293 cells (AID 1920063). Note: nearly all actives have a fitted effect of over 35% in size. An outline of the steps: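 Cells: HEK293 stably expressing human GnRHR. Steps: overnight (18 h) culture, 1 h calcium dye loading at 37 C, compound addition, kinetic fluorescence read at 480/540 nm. Each compound tested at 15 concentrations in triplicate.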

Assay [3] deals with KiSS-1 receptor (Homo sapiens) (UniProt Q969F8). As to the kind of experiment: Human kisspeptin (KISS1R) small molecule agonists, calcium flux assay in KISS1R-HEK293 cells (AID 1920064; active = well fitted activation curve with a large enough effect in the repeat runs). In short, it runs like this:
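Cells plated and incubated 18 h; dye added, 1 h at 37 C; compounds in DMSO pinned in; signal read at 480/540 nm every second for 3 min. Each compound tested at 15 concentrations in triplicate.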

The nature of assay [4]: G protein-coupled receptor (GPCR) small molecule agonists, calcium flux assay: HEK293 wild type cell line counter screen (AID 1920065). An outline of the steps: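 Counter-screen of the Tox21 10K library for non-specific calcium release: dye-loaded cells received compounds in DMSO and were monitored by kinetic fluorescence (480/540 nm, 3 min). Fifteen concentrations, run in triplicate.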

A short description of assay [5]: p53 small molecule agonists, cell-based qHTS assay with human liver microsomes (AID 1963577).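 Note: p53 response element beta-lactamase reporter cells with liver microsomes plus NADPH.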 In short, it runs like this:
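HLM-supplemented p53RE-bla reporter assay: 16 h compound exposure at 37 C, microsomes and NADPH each 0.5 mg/mL final, read by fluorescence intensity.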

A short description of assay [6]: p53 small molecule agonists, cell-based qHTS assay with rat liver microsomes (AID 1963578). An outline of the steps: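 Quantitative HTS of the Tox21 10K library: p53RE-bla cells, rat liver microsomes plus NADPH at 0.5 mg/mL final each, 16 h at 37 C, beta-lactamase fluorescence detection.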
Assay [7] is described as follows: p53 small molecule agonists, cell-based qHTS assay with human liver microsomes: qHTS cell viability counter screen (AID 1963579). Note: nearly all actives have a fitted effect of over 45% in size. Note: potency is the fitted concentration of half-maximal effect. An outline of the steps:
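Viability of p53RE-bla cells is measured as CellTiter-Glo luminescence following a 16 h, 37 C incubation with compound, liver microsomes from human donors and NADPH.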

A short description of assay [8]: p53 small molecule agonists, cell-based qHTS assay with rat liver microsomes: qHTS cell viability counter screen (AID 1963580). Note: nearly all actives have a fitted effect of over 45% in size. Note: potency is the fitted concentration of half-maximal effect. An outline of the steps: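 In HCT-116 cells carrying a p53 response element-bla reporter, compounds were metabolically activated in situ by rat liver microsomes with NADPH over 16 h. Cell ATP content then served as the cytotoxicity measure.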

Assay [9] in a line: p53 small molecule agonists, cell-based qHTS assay: qHTS cell viability counter screen (AID 1963581). Note: nearly all actives have a fitted effect of over 45% in size. Note: potency is the fitted concentration of half-maximal effect. An outline of the steps:
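Cells: HCT-116 with p53 response element-driven beta-lactamase. Treatment: 16 h, 37 C, compounds in DMSO. Read: CellTiter-Glo luminescence after 30 min RT.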

Assay [10] can be described thus: p53 small molecule agonists, cell-based qHTS assay (AID 1963582; active = well fitted activation curve with a large enough effect in the signal ratio in the repeat runs, not every such curve was filed as active; the % refers to the signal ratio). In short, it runs like this: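 Quantitative HTS in p53RE-bla cells: after a 5 h settling period, compounds delivered in DMSO were left on cells for 16 h at 37 C, and reporter induction was measured as fluorescence following 2 h substrate loading.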
A short description of assay [11]: cAMP Responsive Elements (CRE) small molecule agonists, cell-based qHTS assay (AID 1963590). In short, it runs like this:
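Agonist mode qHTS in CRE-bla HEK 293T cells: compounds dosed from DMSO for 3 h at 37 C/5% CO2, followed by LiveBLAzer B/G FRET substrate for 2 h at room temperature.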

The nature of assay [12]: cAMP Responsive Elements (CRE) small molecule antagonists, cell-based qHTS assay (AID 1963591; active = well fitted inhibition curve with a large enough effect in the signal ratio in the repeat runs, not every such curve was filed as active; the % refers to the signal ratio). An outline of the steps:
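Antagonist mode: test compounds are co-incubated with the adenylyl cyclase activator NKH477 (0.25 uM final) on CRE-bla HEK293T cells for 3 h at 37 °C, followed by LiveBLAzer substrate loading.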

The target in assay [13] is Beta-2 adrenergic receptor (Homo sapiens) (UniProt P07550). As to the kind of experiment: Adrenergic beta2 receptor (ADRB2) small molecule antagonists, cell-based qHTS assay (AID 1963592). Note: series mostly up to about 92 µM; nearly all actives have a fitted effect of over 50% in size. An outline of the steps: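 Cells (CHO, stable ADRB2 overexpression) incubated 18-20hr at 37C; compounds added from DMSO; agonist mix (1nM isoproterenol, 100uM IBMX, 25uM Ro-20-1724) added; 0.5hr RT; d2-cAMP and anti-cAMP-cryptate added; 1hr RT; 665/615 nm read.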

The target is the same in assay [14]. As to the kind of experiment: Adrenergic beta2 receptor (ADRB2) small molecule agonists, cell-based qHTS assay (AID 1963593).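 Note: CHO cells stably overexpressing human ADRB2.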 In short, it runs like this:
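CHO cells stably over-expressing ADRB2 were plated overnight at 37C, then dosed with compounds plus a stimulation mix containing 100uM IBMX and 25uM Ro-20-1724 for 0.5hr at room temperature. cAMP was measured by HTRF competition, 1hr.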

Assay [15] deals with D(2) dopamine receptor (Homo sapiens) (UniProt P14416). Kind of assay: Dopamine D2 receptor (DRD2) small molecule agonists, cell-based qHTS assay (AID 1963594). Note: nearly all actives have a fitted effect of over 35% in size. An outline of the steps:
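HEK293 cells stably expressing DRD2 were cultured 24 h at 37 C, then given Ro20-1724 (0.1 mM final) and compounds for 10 min at room temperature. NKH477 (200nM) was then added for 30 min. cAMP was read by HTRF.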

Assay [16] shares this target. Kind of assay: Dopamine D2 receptor (DRD2) small molecule antagonists, cell-based qHTS assay (AID 1963595; active = well fitted inhibition curve with a large enough effect in the signal ratio in the repeat runs, with a control signal flat; the % refers to the signal ratio; note: potency is the fitted concentration of half-maximal effect). An outline of the steps: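 HTRF cAMP read-out at 665 and 620 nm emission (340 nm excitation). Antagonist mode: compounds were tested against 12 nM quinpirole in DRD2-HEK293 cells, with 200 nM NKH477 raising cAMP and 0.1 mM Ro20-1724 blocking its breakdown.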

The target of assay [17] is 5-hydroxytryptamine receptor 2A (Homo sapiens) (UniProt P28223). Kind of assay: 5-hydroxytryptamine receptor 2A (HTR2A) small molecule antagonists, cell-based qHTS assay (AID 1963586). Note: nearly all actives have a fitted effect of over 45% in size. Note: potency is the fitted concentration of half-maximal effect. An outline of the steps: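 Antagonist-mode intracellular calcium assay: DOI (4 nM) added after 5 min compound pre-incubation at room temperature to dye-loaded HTR2A-CHO cells. Fluorescence followed for 3 min, sampled every second.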

Assay [18] has the same target. As to the kind of experiment: 5-hydroxytryptamine receptor 2A (HTR2A) small molecule agonists, cell-based qHTS assay (AID 1963587). Note: nearly all actives have a fitted effect of over 30% in size. Note: potency is the fitted concentration of half-maximal effect. In short, it runs like this: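 HTR2A-CHO cells, plated 18 h at 37 C/5% CO2, dye-loaded 1 h at 37 C; compounds in DMSO added by pin tool (agonist mode). Intracellular calcium flux read as kinetic fluorescence on FDSS over 2 min at 1 s intervals.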

Assay [19] deals with Muscarinic acetylcholine receptor M1 (Homo sapiens) (UniProt P11229). Kind of assay: Cholinergic receptor muscarinic 1 (CHRM1) small molecule agonists, cell-based qHTS assay (AID 1963589). Note: nearly all actives have a fitted effect of over 35% in size. An outline of the steps: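 Agonist-mode qHTS in CHO cells stably carrying human muscarinic M1. Intracellular calcium is tracked by fluorescence every second after compound transfer; each compound runs at 15 concentrations in three independent runs.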

Assay [20] has the same target. As to the kind of experiment: Cholinergic receptor muscarinic 1 (CHRM1) small molecule antagonists, cell-based qHTS assay (AID 1963588). Note: nearly all actives have a fitted effect of over 40% in size. Note: potency is the fitted concentration of half-maximal effect. An outline of the steps: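 CHRM1-CHO calcium-flux assay, antagonist mode. Cells were seeded 18 h, dye-loaded 1 h at 37 C and given compound for 5 min at RT, then acetylcholine was added at 50nM. FDSS fluorescence was read 3 min; 15 concentrations, three runs.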

Chain of 5-hydroxytryptamine receptor 2A (Homo sapiens) (P28223 whole entry, looked up): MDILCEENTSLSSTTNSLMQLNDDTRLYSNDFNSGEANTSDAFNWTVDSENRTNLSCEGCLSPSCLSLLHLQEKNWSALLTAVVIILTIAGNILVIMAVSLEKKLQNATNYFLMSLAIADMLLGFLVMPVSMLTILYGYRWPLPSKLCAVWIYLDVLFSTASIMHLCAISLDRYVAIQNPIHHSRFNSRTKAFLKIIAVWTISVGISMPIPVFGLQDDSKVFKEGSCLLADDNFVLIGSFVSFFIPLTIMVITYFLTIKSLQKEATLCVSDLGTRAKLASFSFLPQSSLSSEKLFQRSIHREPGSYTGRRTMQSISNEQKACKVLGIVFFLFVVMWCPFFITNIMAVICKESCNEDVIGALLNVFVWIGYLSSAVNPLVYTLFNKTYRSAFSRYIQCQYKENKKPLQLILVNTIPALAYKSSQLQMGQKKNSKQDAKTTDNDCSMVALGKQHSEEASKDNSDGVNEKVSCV
Chain of Gonadotropin-releasing hormone receptor (Homo sapiens) (P30968 whole entry, looked up): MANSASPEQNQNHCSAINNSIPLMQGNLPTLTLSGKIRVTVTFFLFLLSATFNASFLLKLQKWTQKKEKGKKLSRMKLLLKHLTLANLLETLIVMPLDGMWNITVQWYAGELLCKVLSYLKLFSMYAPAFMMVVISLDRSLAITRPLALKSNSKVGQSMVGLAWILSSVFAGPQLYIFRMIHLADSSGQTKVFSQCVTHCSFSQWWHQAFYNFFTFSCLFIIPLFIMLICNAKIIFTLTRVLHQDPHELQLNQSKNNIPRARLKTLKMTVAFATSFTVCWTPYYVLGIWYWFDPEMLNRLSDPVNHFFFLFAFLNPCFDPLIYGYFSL
Chain of KiSS-1 receptor (Homo sapiens) (Q969F8 whole entry, looked up): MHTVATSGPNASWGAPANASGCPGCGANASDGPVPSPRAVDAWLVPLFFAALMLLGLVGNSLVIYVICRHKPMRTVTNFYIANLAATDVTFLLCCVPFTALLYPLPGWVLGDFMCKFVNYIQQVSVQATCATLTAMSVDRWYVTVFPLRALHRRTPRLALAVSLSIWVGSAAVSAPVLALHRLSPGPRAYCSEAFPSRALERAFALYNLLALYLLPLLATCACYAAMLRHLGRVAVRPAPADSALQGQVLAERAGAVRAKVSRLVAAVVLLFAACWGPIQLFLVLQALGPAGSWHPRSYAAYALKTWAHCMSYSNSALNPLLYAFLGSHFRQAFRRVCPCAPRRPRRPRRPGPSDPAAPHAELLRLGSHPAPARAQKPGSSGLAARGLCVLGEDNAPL
Chain of Beta-2 adrenergic receptor (Homo sapiens) (P07550 whole entry, looked up): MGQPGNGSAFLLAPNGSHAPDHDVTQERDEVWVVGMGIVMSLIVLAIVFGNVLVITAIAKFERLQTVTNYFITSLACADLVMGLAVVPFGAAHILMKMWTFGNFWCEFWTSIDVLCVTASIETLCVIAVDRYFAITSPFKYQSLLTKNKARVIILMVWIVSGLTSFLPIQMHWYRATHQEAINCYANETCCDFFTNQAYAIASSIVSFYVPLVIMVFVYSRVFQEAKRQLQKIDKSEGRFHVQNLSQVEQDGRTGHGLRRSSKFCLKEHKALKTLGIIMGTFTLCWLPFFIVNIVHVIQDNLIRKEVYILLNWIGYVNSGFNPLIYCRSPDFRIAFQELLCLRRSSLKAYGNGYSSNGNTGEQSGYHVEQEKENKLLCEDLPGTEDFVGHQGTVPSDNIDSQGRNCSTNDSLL
Chain of Muscarinic acetylcholine receptor M1 (Homo sapiens) (P11229 whole entry, looked up): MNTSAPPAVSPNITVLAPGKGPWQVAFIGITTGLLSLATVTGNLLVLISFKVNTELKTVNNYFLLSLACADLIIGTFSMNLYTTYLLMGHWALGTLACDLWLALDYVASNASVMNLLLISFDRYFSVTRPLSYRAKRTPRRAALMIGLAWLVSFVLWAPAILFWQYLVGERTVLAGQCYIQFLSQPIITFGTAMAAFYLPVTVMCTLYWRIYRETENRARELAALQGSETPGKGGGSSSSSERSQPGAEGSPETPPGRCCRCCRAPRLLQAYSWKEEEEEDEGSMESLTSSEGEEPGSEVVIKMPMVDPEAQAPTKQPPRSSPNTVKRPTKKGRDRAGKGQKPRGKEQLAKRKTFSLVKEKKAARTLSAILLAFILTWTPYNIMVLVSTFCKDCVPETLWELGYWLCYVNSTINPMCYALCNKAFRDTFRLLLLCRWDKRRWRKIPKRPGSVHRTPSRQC
Chain of D(2) dopamine receptor (Homo sapiens) (P14416 whole entry, looked up): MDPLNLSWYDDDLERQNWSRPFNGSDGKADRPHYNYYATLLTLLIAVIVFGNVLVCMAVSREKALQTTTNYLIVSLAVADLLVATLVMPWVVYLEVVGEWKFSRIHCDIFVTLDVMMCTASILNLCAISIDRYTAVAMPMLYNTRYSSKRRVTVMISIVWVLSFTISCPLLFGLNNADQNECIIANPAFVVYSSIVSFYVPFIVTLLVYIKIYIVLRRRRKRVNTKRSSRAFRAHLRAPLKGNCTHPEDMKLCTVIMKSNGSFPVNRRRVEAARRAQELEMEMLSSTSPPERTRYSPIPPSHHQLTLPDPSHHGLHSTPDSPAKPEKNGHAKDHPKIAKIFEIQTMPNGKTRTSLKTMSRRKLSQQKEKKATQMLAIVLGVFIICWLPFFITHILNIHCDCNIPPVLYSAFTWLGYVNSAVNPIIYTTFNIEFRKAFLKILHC

Take `Cc1noc(NS(=O)(=O)c2ccc(N)cc2)c1C`: the Potency result in assay [1], in assay [2], in assay [3], in [4], in assay [5] and in assay [6] was “inactive” each time. The Potency result in assay [7], in assay [8], in assay [9], in assay [10], in assay [11] and in assay [12] was “inactive” in each case. The Potency entry in [13], in [14], in assay [15] and in assay [16] was “inactive” each time.

For `CC(=O)CC/C=C(\C)CCC=C(C)C`, the Potency result in [1], in assay [2], in assay [3], in assay [4], in assay [5] and in assay [6] was “inactive” throughout. Moreover, the Potency entry in assay [7], in [8], in assay [9], in assay [10], in assay [17] and in [18] was “inactive” throughout. The Potency entry in assay [19], in [11], in assay [12], in assay [13], in assay [14] and in [15] was “inactive” each time. The Potency result in assay [16] was “inactive”.

With `CC(=O)C1=C(C)[C@@H]2C[C@@]3(C1)[C@H](C)CC[C@H]3C2(C)C`, the Potency result in assay [1], in [2], in assay [3], in assay [4], in [5] and in assay [6] was “inactive” in each case. Besides, the Potency entry in assay [7], in assay [8], in [9], in assay [10], in assay [17] and in assay [18] was “inactive” throughout. The Potency entry in assay [20], in assay [19], in assay [11], in [12], in [13] and in assay [14] was “inactive” each time. Further, the Potency result in assay [15] and in [16] was “inactive” each time.

For `O=[N+]([O-])c1ccccc1C(F)(F)F`, the Potency entry in assay [1], in [2], in assay [3], in [4], in assay [5] and in [6] was “inactive” throughout. For the same compound, the Potency entry in assay [7], in [8], in assay [9], in assay [17], in assay [18] and in [20] was “inactive” throughout. In addition, the Potency result in [11], in [12], in assay [13], in assay [14], in [15] and in [16] was “inactive” in each case.

Turning to `C/C=C/c1ccc(OCC)c(O)c1`, the Potency entry in assay [1], in assay [2], in [3], in assay [4], in assay [5] and in assay [6] was “inactive” in each case. The Potency entry in [7], in assay [8], in assay [9], in assay [10], in [17] and in assay [18] was “inactive” each time. The Potency entry in assay [20], in assay [19], in [11], in [12], in assay [13] and in assay [14] was “inactive” throughout. Further, the Potency result in assay [15] and in assay [16] was “inactive” each time.

On to `CCCCCCCCCCCCCCCC[N+](C)(C)Cc1ccccc1`, for which the Potency entry in assay [1], in assay [2], in assay [3], in [4], in assay [6] and in assay [19] was “inactive” in each case. For the same compound, the Potency entry in assay [13], in assay [14] and in [15] was “inactive” each time. The Potency in assay [7] is 53 µM (active) and 33 µM (active) and inactive; in assay [8] it was 41.5 µM (active) and inactive; in assay [9] it was 37 µM (active); in assay [17], “inactive and 11.6 µM (active)”; in assay [18] it was 49.8 µM (active); in [20], 0.41 µM (active). In [16], the Potency is 55.5 µM (active).

Regarding `CC[C@H](C)C(=O)O[C@H]1C[C@@H](C)C=C2C=C[C@H](C)[C@H](CC[C@@H]3C[C@@H](O)CC(=O)O3)[C@H]21`, the Potency entry in assay [1], in assay [2], in assay [3], in [4], in assay [5] and in assay [6] was “inactive” each time. In addition, the Potency result in [8], in [9], in assay [10], in [11], in [13] and in [15] was “inactive” each time.

As for `Cc1ccc(O)c(-n2nc3ccccc3n2)c1`, the Potency in [1] is 60.6 µM (active) and 27.3 µM (active) and 5.96 µM (active); in assay [7] it was 50.9 µM (active) and inactive. Besides, the Potency entry in [2], in [3], in assay [4], in assay [5], in assay [6] and in [8] was “inactive” throughout. Also, the Potency entry in [9], in assay [10], in [17], in assay [18], in assay [20] and in [19] was “inactive” throughout. Moreover, the Potency entry in assay [11], in assay [12], in assay [13], in [14], in assay [15] and in assay [16] was “inactive” in each case.
